Several values for one entry are separate records, joined by “and”; a condition that tells them apart may be missing. Identical values can stand only once. Records with an inconclusive call do not appear. A call without a number means that no potency is given here. Activity calls are given as the source filed them. Calls follow the shape of the dose curve; as a rule, active = well fitted cell-killing curve with a large enough effect in the repeat runs; inconclusive = weak or mixed curves, or effect the other way; inactive = flat fitted curve, though single readings scatter.
Assay: cAMP Responsive Elements (CRE) small molecule agonists, cell-based qHTS assay: qHTS cell viability counter screen (AID 2060914);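 also: viability read after 3 h of compound exposure; nearly all actives have a fitted effect of over 50% in size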
Conditions: CRE-bla HEK293T viability, CellTiter-Glo luminescence, 5 h; series mostly up to 92.4 µM
From the text: National Center for Advancing Translational Sciences [NCATS]
Division of Preclinical Innovation [DPI]
U.S. Environmental Protection Agency [EPA]
National Institutes of Environmental Health Sciences [NIEHS]
National Toxicology Program [NTP]
U.S. Food and Drug Administration [FDA]
CREB (cyclic-AMP Responsive Element Binding Protein) is a cellular transcription factor. It binds to certain DNA sequences called cAMP Responsive Elements (CRE) and regulates the transcription of the genes. […] This cell line can be used to find agonists/antagonists of the cyclic AMP signaling pathway. The activation of the report gene under culture conditions can be detected by fluorescence intensity. This cell line has been used to screen the Tox21 10K compound library to identify agonists that induce oxidative stress. The cytotoxicity of the Tox21 compound library against the CRE-bla cell line was tested in parallel by measuring the cell viability using CellTiter-Glo assay (Promega, Madison, WI) in the same wells.
Tox21 Assay Protocol Summary:
CRE-bla Hek 293T cells were suspended in assay medium (DMEM containing 10% dialyzed FBS, 0.1 mM NEAA, 1 mM sodium pyruvate and 25 mM HEPES) and dispensed at 2,000 cells/5 uL /well into 1536-well black wall/clear bottom plates using a Multidrop Combi (ThermoFisher Scientific, Waltham, MA) dispenser. After the assay plates were incubated at 37 C/5% CO2 for 18 hrs, 23 nL of compounds dissolved in DMSO, positive controls or DMSO only was transferred to the assay plate by a pintool workstation (Kalypsys, San Diego, CA). After the plates were incubated at 37 C/5% CO2 for 3 hrs, 1 uL of LiveBLAzer B/G FRET substrate (Invitrogen, Carlsbad, CA) was added to each well using Bioraptr Flying Reagent Dispenser (FRD, Aurora Discovery, San Diego, CA). The plates were incubated at room temperature for 2 h, then fluorescence intensities were measured using an Envision plate reader (PerkinElmer, Shelton, CT) at Excitation 405nm, Emission 460nm and 530nm. The % activity was determined from the ratio of 460nm/530nm. For cell viability readout that measures cytotoxicity, 4 uL /well of CellTiter-Glo reagent was added into the assay plates using Bioraptr FRD. After 30 min incubation at room temperature, the luminescence intensity in the assay plates was measured using a ViewLux (PerkinElmer, Shelton, CT) plate reader.
Potency is read from the fitted curve at half-maximal effect.

| SMILES | Potency |
| --- | --- |
| CCCCCCCCCCC=O | inactive |
| Cn1cnc([N+](=O)[O-])c1Sc1ncnc2nc[nH]c12 | inactive |
| O=C1CCC(=O)N1 | inactive |
| CCCCCCCCC(C)=O | inactive |
| Oc1ccc(Cc2ccccc2O)cc1 | inactive |
| CCO[Si](CCCSSSSCCC[Si](OCC)(OCC)OCC)(OCC)OCC | inactive |
| Cc1ccc(N)cc1S(=O)(=O)O | inactive |
| Oc1cccc2[nH]ccc12 | inactive |
| CC(=O)OCC1=C(C(=O)O)N2C(=O)[C@@H](NC(=O)Cc3cccs3)[C@H]2SC1 | inactive |
| CCCCCCCCCCCCCCCC(=O)NCCO | inactive |
| CCCCCCCOC(C)=O | inactive |
| C=C(C)C(=O)OCCC(F)(F)C(F)(F)C(F)(F)C(F)(F)C(F)(F)C(F)(F)F | inactive |
| COC(=O)[C@@H]1CC2=CC(=O)CC[C@]2(C)[C@@]23O[C@@H]2C[C@@]2(C)[C@@H](CC[C@@]24CCC(=O)O4)[C@H]13 | inactive |
| CCOc1ccc2nc(S(N)(=O)=O)sc2c1 | inactive |
| CC1(c2ccccc2)OC(C(=O)O)=CC1=O (stereo not given) | inactive |
| CC(N=C(NC#N)Nc1ccncc1)C(C)(C)C (stereo not given) | inactive |
| Clc1cccc(C(c2ccc3nc[nH]c3c2)n2ccnc2)c1 (stereo not given) | inactive |
| NC(=S)NC(N)=S | inactive |
| CC(C)=CC=O | inactive |
| CCCCCCCCCCCCc1ccccc1O | 60.3 µM (active) and 54.5 µM (active) |

| SMILES | Potency |
| --- | --- |
| C=C1CC[C@H](O)CC1=C/C=C1\CCC[C@]2(C)[C@@H]([C@H](C)/C=C/[C@H](C)C(C)C)CC[C@@H]12 | inactive |
| CC/C(=C\C(=N/O)C(N)=O)C(C)[N+](=O)[O-] (stereo not given) | inactive |
| O=C(Cl)c1cccc(C(=O)Cl)c1 | inactive |
| O=C(NS(=O)(=O)/C=C/c1cccs1)c1ccc(F)cc1Br | inactive |
| Cc1ccccc1C(=O)O | inactive |
| CC(=O)C=O | inactive |
| CN(C)CCC=C1c2ccccc2CCc2ccccc21 | inactive |
| CCCC1C(CC)=CC(CC)=CN1c1ccccc1 (stereo not given) | inactive |
| CC1CC(OC(=O)c2ccccc2O)CC(C)(C)C1 (stereo not given) | inactive |
| O=C(O)c1cccc(C(=O)O)c1C(=O)O | inactive |
| Cc1nc2ccccc2n1Cc1ccc(Cl)cc1 | inactive |
| Nc1cc([N+](=O)[O-])cc(Cl)c1O | inactive |
| C[n+]1ccn(CCO)c1 | inactive |
| O=S(=O)(O)CO | inactive |
| CC1(C)[C@@H](O[C@H]2O[C@H](C(=O)O)[C@@H](O)[C@H](O)[C@H]2O[C@@H]2O[C@H](C(=O)O)[C@@H](O)[C@H](O)[C@H]2O)CC[C@]2(C)[C@H]3C(=O)C=C4[C@@H]5C[C@@](C)(C(=O)O)CC[C@]5(C)CC[C@@]4(C)[C@]3(C)CC[C@@H]12 | inactive |
| CC(C)C(C)(C)C(C)(C)C(C)(C)S | inactive |
| CCCCCCOC(=O)c1ccccc1O | inactive |
| CC1=C(C=O)C(C)(C)CC=C1 | inactive |
| COc1ccc(N)c(OC)c1 | inactive |
| NC(=O)c1cnccn1 | inactive |

Reference: PubChem BioAssay (Tox21)
